The text below walks through data of the supplement of paper PMC4954754.

± gives the uncertainty stated by the source.

One assay concerns HEK293T-Rex XBP1-RLuc. Put plainly: XBP1-RLuc splicing reporter activation, triplicate, relative to 500 nM thapsigargin (% of thapsigargin); higher = stronger IRE1/XBP1s reporter activation. To be noted: 6.8 µM; 18 h; screen: confirmation. Here is the method: (§1)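 HEK293T-Rex cells stably expressing the ERSE-firefly luciferase (BiP promoter, ATF6-preferring) or XBP1-splicing Renilla luciferase (IRE1/XBP1s) reporter, 1536-well plates, compound at 6.8 µM for 18 hr at 37 °C; luminescence read […] and expressed as % activation = 100*(compound - median DMSO)/(median 500 nM thapsigargin - median DMSO). Primary screen was single-pass; confirmation screen in triplicate (mean ± SD).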
On to `O=C(/C=C/c1ccco1)Nc1ccccn1`, for which the “XBP1-RLuc splicing reporter activation” value turned out to be 0.777 ± 0.52.
Regarding `CN1C(=O)/C(=C\c2ccc(O)c(O)c2)SC1=S`, the “XBP1-RLuc splicing reporter activation” value was found to be 13.9 ± 1.8.
Take `C(=N/Nc1nnc2c(n1)[nH]c1ccccc12)/c1c[nH]c2ccccc12`: the “XBP1-RLuc splicing reporter activation” value turned out to be 9.3 ± 1.4.
Regarding `Cc1nc(-c2coc3c(O)c(O)ccc3c2=O)cs1`, the “XBP1-RLuc splicing reporter activation” value stood at 7.82 ± 0.28.
As to `Cc1ccc2nc(/C(C#N)=C/c3ccc(O)c(O)c3)[nH]c2c1`, the “XBP1-RLuc splicing reporter activation” value is 16.5 ± 0.47.
For the molecule `CCCc1cc(C(=O)Nc2cc(C)ccc2O)no1`, the “XBP1-RLuc splicing reporter activation” value turned out to be 24.5 ± 4.7.
As for `COc1ccccc1-c1cnnc(N/N=C/c2c[nH]c3ccccc23)n1`, the “XBP1-RLuc splicing reporter activation” value is 8 ± 0.78.
As to `CC(C)NC(=O)c1cc(-c2ccc(O)cc2)on1`, the “XBP1-RLuc splicing reporter activation” value amounted to 18.5 ± 1.6.

A further assay has as its system HEK293T-Rex ERSE-FLuc. Put plainly: ERSE-FLuc reporter activation, triplicate confirmation, relative to 500 nM thapsigargin (% of thapsigargin); higher = stronger ATF6/ERSE reporter activation. To be noted: 6.8 µM; 18 h; screen: confirmation. Here is the method: as §1
With `O=C(/C=C/c1ccco1)Nc1ccccn1`, the ERSE-FLuc reporter activation was determined as 27.7 ± 4.8.
Take `CN1C(=O)/C(=C\c2ccc(O)c(O)c2)SC1=S`: the ERSE-FLuc reporter activation was determined as 25.2 ± 1.4.
Regarding `COC(=O)c1c(NC(=O)CCl)sc(C(=O)Nc2cccc([N+](=O)[O-])c2)c1C`, the ERSE-FLuc reporter activation was found to be 37.6 ± 7.8.
Molecule `CCCCNC(=O)c1cc(-c2cccs2)on1` gave an ERSE-FLuc reporter activation of 65.1 ± 6.3.
`O=C1NC(=Nc2ccc(F)cc2)S/C1=C\c1ccc(O)c(O)c1` returned an ERSE-FLuc reporter activation of 32.4 ± 2.3.
Molecule `Cc1cc(C)nc(/N=C(\N)Nc2ccc(OCc3ccc(Cl)cc3)cc2)n1` showed an ERSE-FLuc reporter activation of 59.7 ± 14.
Consider `Nc1nc(Nc2ccc(Cl)c(Cl)c2)nc2ccccc12`, for which the ERSE-FLuc reporter activation came out at 43.5 ± 3.9.
On to `O=[N+]([O-])c1ccc2nc(/C=C/c3ccccc3)[nH]c2c1`, for which the ERSE-FLuc reporter activation is 25.2 ± 1.7.
Molecule `N#CC1=C(N)Oc2c(ccc3ccccc23)C1c1ccccc1` (stereo not given) showed an ERSE-FLuc reporter activation of 27.3 ± 3.3.
`CCOc1cc(/C=C2/NC(=O)N(c3cccc(Cl)c3)C2=O)ccc1O`: the ERSE-FLuc reporter activation was 30.5 ± 9.3.
Molecule `Cc1ccc(O)c(-c2cc(C(F)(F)C(F)F)no2)c1` gave an ERSE-FLuc reporter activation of 37.1 ± 3.1.
`COc1cccc(/C=N/NC(=O)c2ccc(NC(=O)c3ccc(C)cc3)cc2)c1O` gave an ERSE-FLuc reporter activation of 36.4 ± 11.
`CCOc1cc(C2C(C(=O)OC3CCCCC3)=C(C)NC3=C2C(=O)CC(c2ccc(OC)cc2)C3)cc(Br)c1O` (stereo not given) came in with an ERSE-FLuc reporter activation of 27.2 ± 9.1.
In turn, `C(=N/Nc1nnc2c(n1)[nH]c1ccccc12)/c1c[nH]c2ccccc12` displayed an ERSE-FLuc reporter activation of 29.6 ± 8.
Same read-out and setting: then `O=[N+]([O-])c1ccc(/C=C/c2ccc(O)cc2)cc1`, with 28.8 ± 3.3.
The molecule `Cc1nc(-c2coc3c(O)c(O)ccc3c2=O)cs1` displayed an ERSE-FLuc reporter activation of 25.2 ± 4.1.
`Cc1ccc2nc(/C(C#N)=C/c3ccc(O)c(O)c3)[nH]c2c1` had an ERSE-FLuc reporter activation of 38.9 ± 2.7.
`CCCc1cc(C(=O)Nc2cc(C)ccc2O)no1`: the ERSE-FLuc reporter activation stood at 83.4 ± 6.3.
Same read-out and setting: then `Cc1cc2nc(/C(C#N)=C/c3ccco3)[nH]c2cc1C`, with 34.1 ± 8.6.
Same read-out and setting: then `Cc1ccc(C)c(/C=N/Nc2nncc3ccccc23)c1`, with 29.7 ± 1.9.
On the same count and under the same terms, then `CCOc1ccc2nc(NC(=O)c3ccn(C)n3)sc2c1`, with 30 ± 23.
Regarding `O=C(N/N=C/c1cccc(O)c1O)c1ccccn1`, the ERSE-FLuc reporter activation was 37.9 ± 9.1.
As for `Cc1nn(-c2ccc(F)cc2)c2ncc(C(=O)NCc3ccco3)c(Cl)c12`, the ERSE-FLuc reporter activation was 54.5 ± 3.9.
Molecule `C=CCNC(=O)c1cc(-c2ccccc2)on1` displayed an ERSE-FLuc reporter activation of 43.4 ± 5.
`COc1cccc(/C=N/NC(=O)c2n[nH]c3c2CCCC3)c1` gave an ERSE-FLuc reporter activation of 31.5 ± 1.1.
Still for that read-out and setting: then `N#Cc1ccc(-c2cccs2)nc1SCc1ccccn1`, with 25.2 ± 6.2; and `N#Cc1c(NC(=O)c2ccc3ncsc3c2)sc2c1CCC2`, with 32.1 ± 2.5.
For the molecule `CCc1cc2c(=O)c(-c3ccc4c(c3)OCCO4)coc2cc1OC`, the ERSE-FLuc reporter activation stood at 34.7 ± 3.1.
`COc1ccccc1-c1cnnc(N/N=C/c2c[nH]c3ccccc23)n1` displayed an ERSE-FLuc reporter activation of 37.9 ± 9.7.
Regarding `CC(C)NC(=O)c1cc(-c2ccc(O)cc2)on1`, the ERSE-FLuc reporter activation came to 25.8 ± 3.
On the same count and under the same terms, then `Nc1cn(-c2ccccc2)nc1-c1cccs1`, with 28.6 ± 6.5.
Molecule `O=C(Nc1ccc(O)cc1)c1c(O)c2c([nH]c1=O)CCCC2` came in with an ERSE-FLuc reporter activation of 29.7 ± 1.1.
`C=CCNC(=O)c1sc2nc3cc(C)c(C)cc3cc2c1N`: the ERSE-FLuc reporter activation came to 30.2 ± 5.3.
In turn, `COc1ccc(-c2cc(C(=O)Nc3cc(C)ccc3O)on2)cc1OC` had an ERSE-FLuc reporter activation of 33.8 ± 1.9.
`CN(C)c1ccc(C(=NO)c2ccc(N(C)C)cc2)cc1` came in with an ERSE-FLuc reporter activation of 28 ± 6.5.
In turn, `COc1ccc(C2=Nn3c(nnc3-c3ccc(OC)cc3)SC2)cc1` registered an ERSE-FLuc reporter activation of 30.7 ± 4.3.
The molecule `Nc1ccccc1NC(=O)c1ccc(C(F)(F)F)cc1` came in with an ERSE-FLuc reporter activation of 27.2 ± 5.7.
